# Screening data (PubChem)
# The list is not random: actives were taken first. Their share in the collection is about 0.76%.
# FadD28 FP inh: inhibitors of FadD28 bisubstrate probe binding, primary screen, biochemical, fluorescence polarization, single point; hit rate 0.22% among 360,000; inhibition, % at 12.5 µM; in the data active means inhibition above about 8.5%, passing the limit was not always enough; inconclusive means no clear call, values can overlap the other calls
# Mtb UGM inh: M. tuberculosis UGM enzyme inhibitors, primary screen, biochemical, fluorescence polarization, single point | AID 504406, 2011 | hit rate 0.06% among 320,000 | purified UGM, fluorescence polarization probe displacement | inhibition, % at 10 µM | UDP-galactopyranose mutase (Mycobacterium tuberculosis (strain ATCC 25618 / H37Rv)), …; in the data active means inhibition above about 10%, passing the limit was not always enough; inconclusive means no clear call, values can overlap the other calls
# Target sequence (P9WIQ1 whole entry, looked up): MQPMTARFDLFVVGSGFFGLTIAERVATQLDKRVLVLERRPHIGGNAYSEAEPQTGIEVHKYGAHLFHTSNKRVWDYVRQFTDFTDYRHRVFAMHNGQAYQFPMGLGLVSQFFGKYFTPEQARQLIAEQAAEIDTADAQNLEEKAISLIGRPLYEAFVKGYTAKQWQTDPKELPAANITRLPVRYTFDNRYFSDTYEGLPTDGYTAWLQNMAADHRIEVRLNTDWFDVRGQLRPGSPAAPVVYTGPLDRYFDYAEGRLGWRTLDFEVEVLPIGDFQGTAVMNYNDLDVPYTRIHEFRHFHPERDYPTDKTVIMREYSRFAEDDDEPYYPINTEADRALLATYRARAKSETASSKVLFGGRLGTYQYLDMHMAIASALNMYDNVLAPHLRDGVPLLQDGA
# Rv3671c inh: Rv3671c serine protease inhibitors, primary screen, biochemical, fluorescence polarization, M. tuberculosis H37Rv | P9WHR9 | inhibition, % at 5.96 µM | hit rate 0.048% among 320,000; in the data active means inhibition above about 38%;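 further: extracellular domain of Rv3671c used as enzyme; 0% = enzyme with DMSO and 100% = no enzyme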
# PrP 5UTR inh: inhibition of PrP 5' UTR reporter expression. cell-based PrP 5' UTR mRNA reporter, plate reader. inhibition, % (no concentration beside the values). hit rate 0.35% among 340,000; in the data active means inhibition above about 52%; further: 0 = median of the neutral control wells
# BH1578 lux ind: inducers of Vibrio cholerae quorum light production without autoinducers, primary screen, BH1578 luxS cqsA deficient, single point; hit rate 0.16% among 350,000; AID 588436, 2011; V. cholerae BH1578 lux reporter, luminescence, 6 h; activation, % at 18.7 µM; in the data active means activation mostly above about 9.7%, no sharp cut-off; inconclusive means no clear call, values can overlap the other calls; inactive means mostly below about 3.7%
# Mtb betalactam: beta-lactam sensitization of Mtb H37Rv, H37Rv; M. tuberculosis H37Rv growth with meropenem, percent inhibition; inhibition, % at 25 µM; hit rate 0.27% among 330,000; AID 434955, 2010; call rule not given here;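 further: growth measured after seven days incubation then overnight dye step; 0% = bacteria only wells and 100% = bacteria with antibiotic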
# PrP UTR cherry: prion 5' UTR mRNA inhibition, cherry-pick retest; cell-based prion protein 5' UTR reporter, plate reader; hit rate 48% among 1,100; inhibition, % at 2.5 µM; AID 504592, 2011; shares compounds with PrP 5UTR inh; in the data active means inhibition above about 54%; inconclusive means no clear call, values can overlap the other calls
# An asterisk follows results filed as active; i = inactive; ? = inconclusive; . = no result shown; ! = a repeat was not active.
SMILES,FadD28 FP inh,Mtb UGM inh,Rv3671c inh,PrP 5UTR inh,BH1578 lux ind,Mtb betalactam,PrP UTR cherry
CCCOc1ccccc1C1CC(=O)Nc2cc3c(cc21)OCCO3 (stereo not drawn),-0.7,0.0,-2.3,70.1*,i,0.3,79.8*
CC(C)OCCCNC(=S)NNC(=O)c1ccc(Cl)c(Cl)c1,-2.2,-2.8,2.3,-11.3,i,6.3,.
O=c1[nH]cnc2c1N=C(c1cccc([N+](=O)[O-])c1)CC(c1ccccc1)N2 (stereo not drawn),-2.8,.,4.6,-20.2,-2.8,-9.8,.
CC(=O)Nc1cc(S(=O)(=O)Nc2ccccc2)c(C)cc1C,0.5,-1.3,-1.9,-13.3,0.8,1.4,.
CC(=Nc1ccccc1)C1=C(O)C(Cc2ccc(O)cc2)NC1=O (stereo not drawn),-1.4,.,.,53.8*,i,.,89.0*
CC1=NN(c2ccc([N+](=O)[O-])cc2)C(=O)/C1=C\N(C)C,-2.3,-1.6,-15.0,-31.7,3.6,-3.5,.
Cc1cc(C)cc(N(CC(=O)N2CCn3c2nc2ccccc23)S(=O)(=O)c2c(C)noc2C)c1,-0.1,-0.9,4.2,67.2*,-0.3,8.3,-3.0
CC(C)CCCCCCCCCCCCC(=O)NCC(=O)NC1C(C)OC(Nc2ncnc3nc[nH]c23)C(O)C1O (stereo not drawn),-3.0,.,.,75.3*,i,.,77.2*
COc1cc(NC(=O)C2CCN(S(=O)(=O)c3cnc[nH]3)CC2)cc(OC)c1OC,-2.8,-0.3,-5.2,-33.3,-2.5,7.5,.
S=C(NCc1ccco1)Nc1cc(-c2ccccc2)[nH]n1,-14.6,0.5,-33.4,62.1*,-0.3,14.6,-3.9
COc1cc2c(c(OC)c1O)C(=O)CO2,-4.3,-1.4,-3.5,-23.6,-0.7,2.2,.
CC(C)OCCCNC(=O)Cc1ccc(Br)cc1,-0.7,3.2,1.1,82.9*,-0.3,-3.8,0.9
CC1CCc2c(sc(NC(=O)CSc3ncn[nH]3)c2C#N)C1 (stereo not drawn),-4.9,-0.6,-2.4,70.0*,i,25.9,78.7*
NCCCS(=O)(=O)O,0.4,-2.6,-1.8,73.6*!,-0.2,3.4,-7.4
CCOC(=O)c1ccc(NC(=O)Nc2ccc(Cl)cn2)cc1,-3.9,-2.8,-3.4,-26.6,-0.3,4.6,.
COc1ccc(OC)c(NS(=O)(=O)c2ccc(N3CCCC3=O)cc2)c1,-0.8,0.9,-2.2,59.6*,0.4,-9.3,90.0*
CCN(CC)CCNC(=O)c1c(O)c2cc(OC)c(OC)cc2[nH]c1=O,0.0,-1.3,0.8,71.7*,-0.6,3.2,-7.4
CN(C)c1cccc(C(=O)OCC(=O)N(Cc2ccccc2)C2CCS(=O)(=O)C2)c1 (stereo not drawn),0.2,-1.1,5.5,59.5*,-0.1,-4.1,-5.3
COC(=O)c1c(NC(=O)Cc2ccccc2)sc2c1CCN(C(C)C)C2,0.3,-2.2,5.1,-1.7,-0.2,-6.2,.
CCOC(=O)Cn1nc(C)n(-c2ccc(Cl)cc2)c1=O,-2.8,-1.3,7.3,-3.0,0.3,0.7,.
N#CC1=C(N)OC2=C(CCc3ccccc32)C1c1ccccc1 (stereo not drawn),-1.9,-1.3,-2.4,57.7*,-0.3,5.0,89.8*
O=C(O)c1ccc(N=Nc2c(O)[nH]c3ccc(Br)cc23)cc1,1.1,-0.9,-1.9,.,1.7,8.1,.
CCOc1ccc(S(=O)(=O)Nc2cc(OC)ccc2OC)cc1,-2.7,0.5,0.9,59.8*,i,-2.6,87.9*
COc1ccc(OC)c(Nc2c3ccccc3nc3ccccc23)c1,-2.6,2.0,-11.2,.,-1.9,15.5,.
CCN1C(=O)NC(=O)/C(=C\c2cn(CC(=O)O)c3ccccc23)C1=O,.,-0.4,-13.5,.,.,0.7,.
SMILES,FadD28 FP inh,Mtb UGM inh,Rv3671c inh,PrP 5UTR inh,BH1578 lux ind,Mtb betalactam,PrP UTR cherry
CC(C)OC(=O)c1sc2nc(-c3ccccc3)ccc2c1N,-4.1,-0.5,-5.7,54.1*,-0.4,?,20.2
O=C1ON=C(c2ccc(Cl)c([N+](=O)[O-])c2)/C1=C/c1cccc([N+](=O)[O-])c1O,-1.6,-0.1,1.0,-13.7,-7.1,-3.3,.
Cc1nc2c(ccc3c([N+](=O)[O-])cccc32)c(C)c1C,0.7,0.3,5.6,71.4*,-1.3,1.7,-53.4
O=S(=O)(O)CCS,-2.0,2.8,-10.4,-13.9,i,-1.7,.
CC12CCC(C(=O)NNC(=O)c3ccc(Br)cc3)(OC1=O)C2(C)C (stereo not drawn),-6.8,-1.3,-1.7,-29.0,i,2.4,.
CCOC(=O)N1CCN(C(=O)c2cn(-c3ccc(C)c(C)c3)c(=O)c3ccccc23)CC1,1.2,.,.,-16.0,0.7,.,.
Cc1cc(C(=O)COC(=O)c2cccnc2Cl)c(C)n1CC1CCCO1 (stereo not drawn),-4.1,1.1,4.0,58.7*,i,0.8,43.2
CN1CCN(c2ccc(-c3ccc4ccccc4n3)cc2)CC1,1.4,.,.,91.9*,-1.6,.,90.6*
CCCCn1nnnc1NCc1ccc(C)cc1,-1.2,0.6,.,-16.0,0.2,7.3,.
CC(C)(C)OC(=O)N1CCC(CNC(=O)c2cccs2)CC1,-3.8,-1.6,-6.0,-26.3,0.5,-4.0,.
O=C(CCS(=O)(=O)Cc1ccccc1)N1CCN(c2ccc([N+](=O)[O-])cc2)CC1,-3.8,-0.2,0.4,79.9*,i,9.8,-6.9
O=C1/C(=C/c2cccnc2)SC(=S)N1CCc1ccccc1,-1.5,-0.6,-0.9,-17.6,-0.6,52.4,.
O=C(c1ccc(COc2ccccc2Cl)o1)N1CCCC1,-3.9,-2.6,2.1,-14.0,-1.0,1.5,.
O=C(C1CC(=O)N(c2ccc3c(c2)OCCO3)C1)N1CCN(Cc2ccccc2F)CC1 (stereo not drawn),-2.8,2.3,-10.1,85.7*,-0.6,-2.2,-8.8
Cc1ccc(NC(=O)O/N=C/c2c(C)nn(C(C)(C)C)c2C)cc1Cl,0.3,-0.8,-6.6,88.5*,-0.2,75.0,87.0*
CC(C)c1ccc(C(=O)N2CCCCC2c2cc(C(=O)Nc3ccncc3)no2)cc1 (stereo not drawn),-2.5,.,.,.,-0.9,.,.
